Values joined by “and” are separate entries in the source; they are usually repeats but may differ in a detail not shown here. Equal values may be shown once. The whole screen tested about 16,000 compounds, of which about 5,800 (36%) were called active. Roughly 23% stayed inconclusive and do not appear here. The list shows a part of the results. Values without a mark were called inactive. The call rests on the fitted dose curve; in most records, active means well fitted curve in the direction sought with a large enough effect; inconclusive means small, poorly fitted or top-dose-only effect, or effect the other way; inactive means no such curve, though single readings can be large or run the other way.
Target: Cytochrome P450 2C19 (Homo sapiens) (UniProt P33261)
Experiment: Cytochrome panel assay with activity outcomes
Details: recombinant CYP, pro-luciferin dealkylation, luminescence, p450-cyp2c19; series mostly up to 57.1 µM; activity, negative = inhibition: at the top concentration
On the % scale 0 is the no-effect control and ±100 the full control effect.

Chain of Cytochrome P450 2C19 (Homo sapiens) (P33261 whole entry, looked up): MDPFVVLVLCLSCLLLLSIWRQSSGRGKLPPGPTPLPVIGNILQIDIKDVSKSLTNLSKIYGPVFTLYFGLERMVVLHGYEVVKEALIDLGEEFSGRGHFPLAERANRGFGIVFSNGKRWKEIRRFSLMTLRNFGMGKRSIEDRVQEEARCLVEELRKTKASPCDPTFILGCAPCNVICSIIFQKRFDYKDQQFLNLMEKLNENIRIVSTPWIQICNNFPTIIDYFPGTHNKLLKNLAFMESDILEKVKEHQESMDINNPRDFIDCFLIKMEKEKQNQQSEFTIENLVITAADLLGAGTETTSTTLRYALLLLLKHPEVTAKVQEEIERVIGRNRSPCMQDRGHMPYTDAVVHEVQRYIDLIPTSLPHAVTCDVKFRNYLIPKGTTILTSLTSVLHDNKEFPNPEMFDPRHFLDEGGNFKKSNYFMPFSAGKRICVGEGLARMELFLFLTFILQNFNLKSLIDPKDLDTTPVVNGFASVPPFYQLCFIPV

| SMILES | activity, negative = inhibition | AC50 |
| --- | --- | --- |
| COc1ccc2c(c1)N(C[C@@H](C)CN(C)C)c1ccccc1S2 | -41.9% [at 25.6 µM] | – |
| c1ccc2c(c1)c1ccccc1n2Cn1c2ccccc2c2ccccc21 | – | 0.398 µM (active) |
| Nc1cc(-c2ccncc2)c[nH]c1=O | – | 5.01 µM (active) |
| C[C@@H](c1ccccc1)N1C(=O)[C@H]2[C@@H]3[C@H](O)[C@H](O)CC(=O)[C@H]3CC[C@H]2C1=O | 13.8% [at 11.4 µM] and 0.79% [at 11.4 µM] | – |
| CC(=O)N1N=C(c2cccc([N+](=O)[O-])c2)OC1c1ccc(Cl)cc1Cl (configuration not stated) | – | 0.447 µM (active) |
| COc1ccc(CNc2ncncc2-c2ccc(N(C)C)cc2)c(OC)c1 | – | 1.58 µM (active) |
| CCOC(=O)c1[nH]c2cc(OC)c(OC)cc2c1NC(=O)c1ccc2c(c1)OCO2 | 19.5% | – |
| Cc1ccc(-c2nn3c(C)nnc3c3ccccc23)cc1S(=O)(=O)NCc1ccccc1 | – | 5.01 µM (active) |
| CCc1nnc(NC(=O)C2Cc3ccccc3CN2S(=O)(=O)c2ccc(C)cc2)s1 (configuration not stated) | – | 0.631 µM (active) |
| COc1ccc(CCn2c(C)cc(C(=O)CSc3nc(N)cc(=O)[nH]3)c2C)cc1 | – | 3.55 µM (active) |
| CCCn1cnc2c(SCc3ccc(Cl)cc3)nc(N)nc21 | – | 0.501 µM (active) |
| CC1(C)CCC=[N+]1[O-] | 5.41% | – |
| C/C(=N\OC(=O)c1ccc(F)cc1)c1nccs1 | – | 17.8 µM (active) |
| NCCNc1ncnc2ccc(Cl)cc12 | -2.27% [at 11.4 µM] | – |
| O=C(Nc1ccc(Cl)cc1)NC1CCCCC1 | – | 8.91 µM (active) |
| O=C(c1ccco1)N(CCC(c1ccccc1)c1ccco1)Cc1ccco1 (configuration not stated) | – | 3.98 µM (active) |
| CC(C)=CC(=O)OCC(=O)Nc1ncc(Cl)c(C)c1Cl | – | 15.8 µM (active) |
| CN(C)CCN(Cc1ccc(Cl)cc1)c1ccccn1 | – | 6.31 µM (active) |
| c1ccc2c(CSCCc3ccncc3)cccc2c1 | – | 0.0794 µM (active) |
| CCNc1ncc2nc(-c3ccc(F)cc3)c(=O)n(C[C@H]3CCCO3)c2n1 | -11.2% | – |
| CN1CCN(c2ncnc3ccc(-c4ccccc4Cl)cc23)CC1 | – | 3.98 µM (active) |
| O=c1c(-c2cccs2)nc2cnc(N3CCOCC3)nc2n1-c1ccccc1 | -11.6% | – |
| NNS(=O)(=O)c1cc(C(=O)O)cc(C(=O)O)c1 | -25.2% [at 11.4 µM] | – |

| SMILES | activity, negative = inhibition | AC50 |
| --- | --- | --- |
| O=C(O)c1ccc(OCc2ccccc2)c(Cl)c1 | 18.7% [at 11.4 µM] | – |
| Cc1cc(C)c(C#N)c(OCC(=O)c2ccc(Br)cc2)n1 | – | 3.16 µM (active) |
| C[C@@H](c1ccccc1)N1C(=O)[C@@H]2[C@H]3C(=CC[C@H]2C1=O)C(=O)[C@H]1O[C@H]1[C@H]3O | 18.8% [at 11.4 µM] | – |
| CCOC(=O)N/N=C1/C[C@@H](O)[C@@H](O)[C@@H]2[C@@H]3C(=O)N(C4CCCCC4)C(=O)[C@H]3CC[C@@H]12 | -22.2% [at 11.4 µM] | – |
| CC(C)NCC[C@@H](O)c1cc2ccccc2o1 | 31.3% [at 11.4 µM] | – |
| CC(C)CO/N=C1/C[C@@H](O)[C@@H](O)[C@@H]2[C@@H]3C(=O)N(Cc4ccc5c(c4)OCO5)C(=O)[C@H]3CC[C@@H]12 | -22.9% [at 11.4 µM] | – |
| O=C(COc1ccccc1Cl)Nc1cc(Cl)ccc1Oc1ccccc1 | – | 1 µM (active) |
| COCCCNC(=O)C1C2C=CC3(CN(Cc4ccc(C)cc4)C(=O)C13)O2 (configuration not stated) | 13.4% | – |
| CO/N=C(\C(=O)N[C@@H]1C(=O)N2C(C(=O)O)=C(COC(N)=O)CS[C@@H]12)c1ccco1 | 3.25% [at 25.6 µM] | – |
| C/C(=N/O)[C@@H]1C[C@H](CC(=O)O)C1(C)C | 23% [at 11.4 µM] | – |
| CCCOc1ccc(/C=C/C(=O)Nc2ccc([N+](=O)[O-])cc2C)cc1OC | – | 3.98 µM (active) |
| O=C(O)c1ccc(CSc2nc3ccccc3o2)cc1 | – | 35.5 µM (active) |
| CCC(C#CCN1CCCCC1)(CC)OCCC#N | – | 14.1 µM (active) |
| COc1ccc(COC(=O)N/N=C2/C[C@@H](O)[C@@H](O)[C@@H]3[C@@H]4C(=O)N([C@@H](C)c5ccccc5)C(=O)[C@H]4CC[C@@H]23)cc1 | -25.8% [at 11.4 µM] | – |
| CN1CCC2(CC1)C1CN(C)CC=C1C(C#N)=C(N)C2(C#N)C#N (configuration not stated) | -23.1% | – |
| CCCC(=O)NC(Nc1ccccc1F)C(Cl)(Cl)Cl (configuration not stated) | – | 2.82 µM (active) |
| CS(=O)(=O)Nc1cccc(-c2ccc3ncnc(NCc4cccnc4)c3c2)c1 | – | 0.0501 µM (active) |
| c1ccc2c(CC3NCCN3)cccc2c1 | 28.8% [at 11.4 µM] | – |
| c1ccc2c(c1)oc1c(NCCCn3ccnc3)ncnc12 | – | 3.55 µM (active) |
| CO[C@@H]1COC(=O)[C@@H](C)NC(=O)C/C=C\[C@@H](C)[C@H](NS(=O)(=O)c2ccc(C)cc2)COC(=O)[C@H](C)NC(=O)C/C=C\[C@H]1C | 1.72% [at 11.4 µM] | – |
| Cc1ccc(C(=O)NCCNc2ccc(Cl)cc2[N+](=O)[O-])o1 | – | 7.94 µM (active) |
| COC(=O)[C@@]1(Cc2ccccc2)[C@H]2c3cc(C(=O)N4CCCC4)[nH]c3C[C@H]2CN1C(=O)c1ccccc1 | – | 0.501 µM (active) |
| CN1CCc2cc3c(cc2[C@@H]1[C@@H]1C(=O)Oc2c1ccc1c2OCO1)OCO3 | – | 0.02 µM (active) |

| SMILES | activity, negative = inhibition | AC50 |
| --- | --- | --- |
| COc1ccc(CSc2nnnn2C)cc1[N+](=O)[O-] | – | 10 µM (active) |
| CN(C)CC[C@@H](c1ccccc1)c1ccccn1 | 26.1% | – |
| COCCNc1ccnc(-c2ccccc2C(F)(F)F)n1 | – | 10 µM (active) |
| COC(=O)c1cc(OC)c(OC)cc1NC(=S)N1CCN(C)CC1 | -13.3% | – |
| CC(=O)N1CCN(c2ccccc2NC(=O)COc2ccc(Br)cc2)CC1 | – | 14.1 µM (active) |
| Cc1cc(=O)[nH]c2c1c(C)nn2C1CCOC(C)(C)C1 (configuration not stated) | -18.9% | – |
| CC(=O)Nc1ccc(NCN2C(=O)C3C4CCC(C4)C3C2=O)cc1 (configuration not stated) | -17.9% | – |
| NC(N)=NC(N)=Nc1c(F)c(F)c(F)c(F)c1F | -5.72% [at 11.4 µM] | – |
| CCSC[C@@H](N)C(=O)O | 17.8% [at 11.4 µM] | – |
| COc1ccc(O[C@H]2C=C[C@@H](c3ccccc3)O[C@@H]2CO/N=C(\C)CCN2CCCc3nc(C)c(C)cc32)cc1 | – | 0.398 µM (active) |
| O=C(CSc1nnc(SCc2cccc3ccccc23)s1)c1ccc2c(c1)OCO2 | – | 2.51 µM (active) |
| CN(c1ccc(C(=O)NC2CC3CCC2C3)cc1)S(C)(=O)=O (configuration not stated) | -6.32% | – |
| CN(C)C(=O)c1ccc(-c2ccc3ncnc(NCCN4CCOCC4)c3c2)cc1 | 9.58% | – |
| CC(C)(C)c1cccc(Oc2nn[nH]n2)c1 | – | 7.94 µM (active) |
| CN1C(=O)/C(=C\c2ccccc2)Sc2ccc(C(=O)N3CCN(c4ccccn4)CC3)cc21 | – | 3.98 µM (active) |
| O=C(O)[C@@H](O)[C@@H](O)[C@H](O)[C@H](O)CO | 2.53% [at 11.4 µM] | – |
| COC(=O)[C@@]1(Cc2ccc(OC)cc2)[C@@H]2[C@@H](CC(=O)[C@H]2CC(=O)C(=O)N(C)C)CN1C(=O)c1ccccc1 | -29.2% | – |
| COc1ccc(/C=C/C(=O)Nc2ccccc2C(=O)N2CCCC2)cc1 | -26.3% | – |
| O=c1c(-c2ccccc2)c(O)c2cccc3c2n1CCC3 | -6.66% | – |
| Cc1cccc(C)c1NC(=O)[C@H](C)N | 11.1% [at 25.6 µM] | – |
| N[C@H](C(=O)O)[C@@H](O)c1cnc[nH]1 | -17.9% [at 11.4 µM] | – |
| Cc1c(NC(=O)NC(C)N2C(=O)C3C4C=CC(C4)C3C2=O)c(=O)n(-c2ccccc2)n1C (configuration not stated) | -3.29% | – |
| COc1cccc(-c2[nH]nc3c2C(c2ccsc2)C(C#N)=C(N)O3)c1 (configuration not stated) | – | 0.447 µM (active) |

| SMILES | activity, negative = inhibition | AC50 |
| --- | --- | --- |
| O=C(NC1CCCc2ccccc21)C1CCN(S(=O)(=O)N2CCCCCC2)CC1 (configuration not stated) | – | 17.8 µM (active) |
| CC1=NN(c2ccccc2)C(=O)C1 | 8.71% | – |
| COc1cc(Cn2cnnn2)ccc1O | -23.8% | – |
| CO[C@H]1COC(=O)[C@@H](C)COC(=O)[C@@H](Cc2ccccc2)NC(=O)C/C=C\[C@H]1C | 10.6% [at 11.4 µM] | – |
| COC(=O)c1ccc(-n2cncn2)c(F)c1 | – | 7.08 µM (active) |
| C[C@H](CO)NC(=O)[C@H](C)[C@H]1C[C@]1(C)[C@H](NC(=O)OCc1ccccc1)c1ccccc1 | – | 0.631 µM (active) |
| O=C(c1cnn(-c2ccccc2)c1)c1ccc2ccccc2c1O | – | 5.62 µM (active) |
| O=C(c1[nH]o[n+](=O)c1C(=O)c1csc2ccccc12)c1csc2ccccc12 | – | 1 µM (active) |
| OC[C@@H](O)CNc1ncnc2ccccc12 | 1.02% [at 11.4 µM] | – |
| COC(=O)N1CCC2(CCN(Cc3cc(C(F)(F)F)cc(C(F)(F)F)c3)CC2)CC1 | -39% | – |
| CN(C)c1ncc2nc(-c3ccc(Cl)cc3)c(=O)n(Cc3cccs3)c2n1 | 34.8% | – |
| CCO[C@H](c1cc(OC)cc([N+](=O)[O-])c1OC)[C@H](C)/C=C\CC(=O)OC | – | 0.398 µM (active) |
| O=c1[nH]c2cc(Cl)ccc2c(O)c1-c1ccc(Oc2ccccc2)cc1 | 10.8% | – |
| N#Cc1cccc(-c2cncnc2NCc2cccs2)c1 | – | 7.94 µM (active) |
| COn1c(-c2ccccc2)nc2c1CCc1nonc1-2 | – | 15.8 µM (active) |
| CC(C)N(CCNC(=O)C1CCC(=O)N1Cc1ccc(F)cc1)Cc1ccccc1 (configuration not stated) | – | 2.82 µM (active) |
| N[C@H](Cc1ccc(Cl)cc1)C(=O)O | 7.86% | – |
| C=CCn1c(SCC)nc2sc3c(c2c1=O)CCc1ccccc1-3 | – | 8.91 µM (active) |
| O=C(Oc1ccccc1)N1CCC2(CC1)CCN(c1ccncc1)CC2 | -32.8% | – |
| COc1ccc(S(=O)(=O)N2CCCCCC2)cc1N(C)S(=O)(=O)c1ccc(Cl)cc1 | – | 5.01 µM (active) |
| Cc1[nH]n2c(=O)c3c(nc2c1-c1cccc2ccccc12)CCC3 | – | 8.91 µM (active) |
| COc1ccccc1CN1CC[C@@]2(CCCN(S(C)(=O)=O)C2)C1 | -26.4% | – |
| COc1cccc(NC(=O)C2c3cc(OC)c(OC)cc3C(=O)N(C)C2c2cccnc2)c1 (configuration not stated) | -18.3% | – |

— PubChem BioAssay AID1851 (National Center for Advancing Translational Sciences (NCATS), 2009)
